This passage reports AC50 and outcome results from PubChem BioAssay (EPA / NIEHS).

Common to all, as to conditions: mRNA level, 48 h; actives raise or lower the signal
Read-out in one test: HGF (gene 3082)
Kind of test: LTEA_HepaRG_HGF: Life Technologies and Expression Analysis (LTEA) Assay for Hepatocyte Growth Facto (HGF) using HepaRG (AID 2283505). In a few lines: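 Read-out is HGF transcript level by qRT-PCR, normalized to three housekeeping genes, fitted bidirectionally against 0.5% DMSO vehicle. Human HepaRG cells received test chemicals for 48 h at up to 100 uM.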

Read-out in test [1]: Insulin Like Growth Factor 1 (IGF1), IGF1 (gene 3479)
The experiment in a line: LTEA_HepaRG_IGF1: Life Technologies and Expression Analysis (LTEA) Assay for Insulin Like Growth Factor 1 (IGF1) using HepaRG (AID 2283506). In a few lines: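 Cells are thawed, plated and cultured 48 h, then exposed in duplicate to chemical (highest 100 uM, half-log steps, 0.5% DMSO) for another 48 h. Total RNA is analysed by Fluidigm qRT-PCR for IGF1 expression relative to vehicle.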

Read-out in test [2]: Intercellular Adhesion Molecule 1 (ICAM1), ICAM1 (gene 3383)
Kind of test: LTEA_HepaRG_ICAM1: Life Technologies and Expression Analysis (LTEA) Assay for Intercellular Adhesion Molecule 1 (ICAM1) using HepaRG (AID 2283507). In a few lines:
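Readout is qRT-PCR mRNA level, normalized to three housekeeping genes and fitted bidirectionally against 0.5% DMSO vehicle. Human HepaRG cultures received compound for 48 h, top concentration 100 uM with half-log dilutions.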

Read-out in test [3]: Insulin-like growth factor-binding protein 1 (IGFBP1), IGFBP1 (gene 3484)
The experiment in a line: LTEA_HepaRG_IGFBP1: Life Technologies and Expression Analysis (LTEA) Assay for Insulin-like growth factor-binding protein 1 (IGFBP1) using HepaRG (AID 2283508). In a few lines:
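Thawed HepaRG cells are plated for 48 h, switched to serum-free induction medium, then dosed in duplicate for another 48 h (100 uM top, half-log steps). Lysates in RLT go to qRT-PCR, and gain or loss of signal is fitted relative to vehicle.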

Read-out in test [4]: Interleukin 6 (IL6), IL6 (gene 3569)
Kind of test: LTEA_HepaRG_IL6: Life Technologies and Expression Analysis (LTEA) Assay for Interleukin 6 (IL6) using HepaRG (AID 2283509). The method, boiled down: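 Changes in IL6 mRNA, up or down relative to 0.5% DMSO controls, were derived from concentration-response curves in human HepaRG cells treated for 48 h at up to 100 uM, with ACTB, GAPDH and POLR2A as normalizers.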

Read-out in test [5]: Interleukin 6 Receptor (IL6R), IL6R (gene 3570)
Kind of test: LTEA_HepaRG_IL6R: Life Technologies and Expression Analysis (LTEA) Assay for Interleukin 6 Receptor (IL6R) using HepaRG (AID 2283510). The method, boiled down:
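Cells were thawed, plated and cultured 48 h, then medium was changed to serum-free induction medium. Chemicals were added in duplicate (100 uM top, half-log steps, 0.5% DMSO) for 48 h. Lysates were analyzed by qRT-PCR for IL6R expression.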

Read-out in test [6]: Keratin 19 (KRT19), KRT19 (gene 3880)
The experiment in a line: LTEA_HepaRG_KRT19: Life Technologies and Expression Analysis (LTEA) Assay for Keratin 19 (KRT19) using HepaRG (AID 2283512). The method, boiled down: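 KRT19 transcript levels, measured by Fluidigm qRT-PCR against three housekeeping genes, are fitted for gain or loss of signal relative to DMSO. Human HepaRG cells receive test chemicals (top 100 uM, half-log steps, 0.5% DMSO) for 48 hours.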

Read-out in test [7]: JUN Transcription Factor, JUN (gene 3725)
The experiment in a line: LTEA_HepaRG_JUN: Life Technologies and Expression Analysis (LTEA) Assay for JUN Transcription Factor using HepaRG (AID 2283513). The method, boiled down:
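Read-out is JUN transcript level by TaqMan qRT-PCR, normalized to ACTB, GAPDH and POLR2A, after 48 h chemical treatment of HepaRG cells. Concentration-response spanned eight half-log points up to 100 uM in 0.5% DMSO.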

Read-out in test [8]: Lipase C (LIPC), LIPC (gene 3990)
Kind of test: LTEA_HepaRG_LIPC: Life Technologies and Expression Analysis (LTEA) Assay for Lipase C (LIPC) using HepaRG (AID 2283514). In a few lines: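 In this multiplexed gene-expression screen, human HepaRG cultures received test chemicals for 48 h across eight concentrations with 100 uM highest, in duplicate. Values reflect LIPC mRNA induction or suppression versus DMSO vehicle, from normalized qRT-PCR.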

Read-out in test [9]: Lipoprotein lipase (LPL), LPL (gene 4023)
Kind of test: LTEA_HepaRG_LPL: Life Technologies and Expression Analysis (LTEA) Assay for Lipoprotein lipase (LPL) using HepaRG (AID 2283515). The method, boiled down:
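Concentration-response testing used half-log steps from 100 uM in 0.5% DMSO on human HepaRG cells, 48 h, duplicate wells. Phenobarbital 1 mM served as induction control; LPL mRNA was normalized to ACTB, GAPDH, POLR2A.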

Read-out in test [10]: MicroRNA 122 (MIR122), gene 406906
Kind of test: LTEA_HepaRG_MIR122: Life Technologies and Expression Analysis (LTEA) Assay for MicroRNA 122 (MIR122) using HepaRG (AID 2283516). Further: the transcript read is the microRNA miR-122. The method, boiled down: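 Human liver HepaRG cultures receive test chemicals for 48 h at eight half-log concentrations from 100 uM. Expression is quantified by qRT-PCR with ACTB/GAPDH/POLR2A normalization and fitted bidirectionally against 0.5% DMSO.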

Read-out in test [11]: matrix metalloproteinase-10 (MMP10), MMP10 (gene 4319)
Kind of test: LTEA_HepaRG_MMP10: Life Technologies and Expression Analysis (LTEA) Assay for matrix metalloproteinase-10 (MMP10) using HepaRG (AID 2283517). The method, boiled down: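 In differentiated HepaRG cultures kept in 0.5% DMSO, test chemicals act for 48 h over an eight-point range with a top dose of 100 uM. Expression is then quantified by TaqMan RT-PCR against ACTB, GAPDH and POLR2A.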

Read-out in the next test: MYC, MYC (gene 4609)
Kind of test: LTEA_HepaRG_MYC: Life Technologies and Expression Analysis (LTEA) Assay for MYC using HepaRG (AID 2283518). The method, boiled down: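 HepaRG, ~100,000 cells/well, collagen I; 48 h plating; serum-free induction medium; 48 h dosing, duplicate, 100 uM top, half-log, 0.5% DMSO; total RNA → qRT-PCR MYC; gain/loss fit vs DMSO.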

Read-out in test [12]: matrix metalloproteinase-3 (MMP3), MMP3 (gene 4314)
Kind of test: LTEA_HepaRG_MMP3: Life Technologies and Expression Analysis (LTEA) Assay for matrix metalloproteinase-3 (MMP3) using HepaRG (AID 2283519). The method, boiled down: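 Human liver HepaRG cultures received chemicals (top concentration 100 uM, 0.5% DMSO) for 48 h in duplicate. MMP3 mRNA induction or loss was then assessed via TaqMan qRT-PCR with housekeeping-gene normalisation.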

Read-out in test [13]: Paternally Expressed 10 (PEG10), PEG10 (gene 23089)
Kind of test: LTEA_HepaRG_PEG10: Life Technologies and Expression Analysis (LTEA) Assay for Paternally Expressed 10 (PEG10) using HepaRG (AID 2283520).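 On AC50: PEG10 transcript by qRT-PCR normalised to ACTB GAPDH and POLR2A.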 The method, boiled down: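 Human HepaRG cultures are dosed for 48 h across an eight-point half-log series starting at 100 uM, with 0.5% DMSO as vehicle and baseline. Gain or loss of PEG10 transcript is measured by qRT-PCR and fitted in both directions.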

Read-out in test [14]: Nuclear factor NF-kappa-B p105 subunit (Homo sapiens) (UniProt P19838)
The experiment in a line: LTEA_HepaRG_NFKB1: Life Technologies and Expression Analysis (LTEA) Assay for Nuclear Factor Kappa B Subunit 1 (NFKB1) using HepaRG (AID 2283521).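 Further: TaqMan qRT-PCR transcript normalised to ACTB GAPDH and POLR2A housekeeping genes.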 The method, boiled down:
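Differentiated human HepaRG cells were exposed for 48 h in serum-free induction medium to eight concentrations (top 100 uM, half-log steps, 0.5% DMSO), in duplicate. NFKB1 mRNA was measured by TaqMan qRT-PCR, normalized to ACTB/GAPDH/POLR2A, and fitted bidirectionally against DMSO.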

Read-out in test [15]: Protein phosphatase 2A (PPP2R4), PTPA (gene 5524)
Kind of test: LTEA_HepaRG_PPP2R4: Life Technologies and Expression Analysis (LTEA) Assay for Protein phosphatase 2A (PPP2R4) using HepaRG (AID 2283522). The method, boiled down:
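Cells were plated, cultured 48 h, switched to serum-free induction medium, then dosed for 48 h (8 points, max 100 uM, 0.5% DMSO). RNA was isolated and PPP2R4 expression measured by TaqMan qRT-PCR.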

Read-out in test [16]: Phosphatase and tensin (PTEN), PTEN (gene 5728)
The experiment in a line: LTEA_HepaRG_PTEN: Life Technologies and Expression Analysis (LTEA) Assay for Phosphatase and tensin (PTEN) using HepaRG (AID 2283523). In a few lines:
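Expression of PTEN is quantified in the human liver line HepaRG following two days of dosing (top concentration 100 uM, half-log dilutions, 0.5% DMSO). Values derive from bidirectional curve fitting relative to DMSO controls.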

Read-out in test [17]: solute carrier (SLC22A1), SLC22A1 (gene 6580)
Kind of test: LTEA_HepaRG_SLC22A1: Life Technologies and Expression Analysis (LTEA) Assay for solute carrier (SLC22A1) using HepaRG (AID 2283524). The method, boiled down:
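Transcript induction or suppression of SLC22A1 in human HepaRG cultures is scored after 48 h chemical treatment, with DMSO (0.5%) as baseline for bidirectional fitting. Concentrations span eight half-log points topping at 100 uM.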

Read-out in test [18]: Potassium channel subfamily K member 1 (KCNK1), KCNK1 (gene 3775)
The experiment in a line: LTEA_HepaRG_KCNK1: Life Technologies and Expression Analysis (LTEA) Assay for Potassium channel subfamily K member 1 (KCNK1) using HepaRG (AID 2283511). The method, boiled down:
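Human HepaRG cultures receive test chemicals for 48 h in 0.5% DMSO, top concentration 100 uM with half-log dilutions. Induction or suppression of KCNK1 mRNA relative to DMSO is derived by bidirectional fitting of qRT-PCR data.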

Calls of active or inactive are those of the source. How the source made its calls: active means hit-call score of the fitted dose curve at least 0.9, where 1 is the maximum; inactive means score below 0.9.

Chain of Nuclear factor NF-kappa-B p105 subunit (Homo sapiens) (P19838 whole entry, looked up): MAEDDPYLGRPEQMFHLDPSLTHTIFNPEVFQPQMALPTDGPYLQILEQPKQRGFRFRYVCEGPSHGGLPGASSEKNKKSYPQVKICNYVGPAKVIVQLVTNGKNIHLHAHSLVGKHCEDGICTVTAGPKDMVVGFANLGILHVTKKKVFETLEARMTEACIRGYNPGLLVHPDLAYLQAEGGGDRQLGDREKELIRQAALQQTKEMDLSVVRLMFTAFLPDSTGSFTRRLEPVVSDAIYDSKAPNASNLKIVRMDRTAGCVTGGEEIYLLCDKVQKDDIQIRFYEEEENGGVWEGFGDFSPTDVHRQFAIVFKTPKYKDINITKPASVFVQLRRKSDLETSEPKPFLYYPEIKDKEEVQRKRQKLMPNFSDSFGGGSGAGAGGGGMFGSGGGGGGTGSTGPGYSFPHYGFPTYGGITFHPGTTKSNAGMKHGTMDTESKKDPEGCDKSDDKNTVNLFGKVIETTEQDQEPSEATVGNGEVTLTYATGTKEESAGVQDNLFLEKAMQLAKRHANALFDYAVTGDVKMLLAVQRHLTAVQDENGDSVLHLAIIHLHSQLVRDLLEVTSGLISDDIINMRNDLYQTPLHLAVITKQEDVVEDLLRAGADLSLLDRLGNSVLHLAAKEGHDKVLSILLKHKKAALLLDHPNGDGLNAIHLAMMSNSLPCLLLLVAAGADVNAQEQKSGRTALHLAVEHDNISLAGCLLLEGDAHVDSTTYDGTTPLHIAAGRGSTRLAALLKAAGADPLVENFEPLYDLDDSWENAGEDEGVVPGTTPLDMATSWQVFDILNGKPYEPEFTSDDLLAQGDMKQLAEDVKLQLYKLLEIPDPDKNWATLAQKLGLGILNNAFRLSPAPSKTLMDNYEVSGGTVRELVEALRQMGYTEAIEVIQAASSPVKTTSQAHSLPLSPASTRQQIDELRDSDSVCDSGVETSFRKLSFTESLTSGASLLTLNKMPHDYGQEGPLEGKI

Take `CCCCCCCCCC[N+](C)(C)CCCCCCCCCC`: the AC50 with HGF (gene 3082) is 50 µM (active); in test [1], 67.7 µM (active); in [2], 94.5 µM (active); in test [3], 81.6 µM (active); in [4] it was 78.3 µM (active); in test [7], 90.5 µM (active). The AC50 in test [9] was 88.7 µM (active); in test [12], 94 µM (active); in test [13], 50 µM (active); in test [16], 83.2 µM (active); in [17], 61.5 µM (active). Also, the outcome in test [5] is “inactive”; in test [6], “inactive”; in test [8], “inactive”; in [10] it was “inactive”; in test [11], “inactive”; with MYC, MYC (gene 4609), “inactive”. For the same molecule, the molecule was called inactive in [14] and in test [15].

Regarding `Cc1cccc([N+](=O)[O-])c1`, the molecule was classed as inactive (with HGF (gene 3082); in test [1]; in [2]; in [4]; in test [5]; in test [18]). Further, the outcome in test [6] is “inactive”; in test [8] it was “inactive”; in [9], “inactive”; in test [10], “inactive”; in [11], “inactive”; with MYC, MYC (gene 4609) it was “inactive”. Moreover, the molecule was classed as inactive in test [12], in [13], in test [14], in test [15], in test [16] and in test [17].

Take `O=S(=O)(O)C(F)(F)C(F)(F)C(F)(F)C(F)(F)F`: the result (in the test with HGF (gene 3082); in [1]; in test [2]; in [3]; in test [4]; in test [5]) was inactive. The result in [18], in [6], in [8], in test [9], in test [10] and in [11] was inactive. The outcome with MYC, MYC (gene 4609) was “inactive”; in [12], “inactive”; in test [13], “inactive”; in test [14], “inactive”; in test [15] it was “inactive”; in test [16], “inactive”. For the same molecule, in test [17], the molecule was classed as inactive.

Usually AC50 stands for the midpoint of the concentration-response curve, whichever way the signal moves.
